Measured values reported in ChEMBL document CHEMBL5606460, “ASAP - DENV-2 NS2B-NS3 protease fluorescence single point” (2024).
Screen size: about 2,000 compounds; about 110 (5.5%) showed an effect of 50% or more. Only a selection was taken, and strong results are over-represented in it overall.

Target: Genome polyprotein (dengue virus type 2) (UniProt P29990)
[1] = Thailand/16681/1984, Concentration 25.0 uM, Number of replicates 1.0

Cc1nnccc1Cn1cc(C2CCNCC2)c(C)n1
inhibition (Thailand/16681/1984, Concentration 49.5 uM, Number of replicates 2.0, Standard deviation 1.059758229221688 %): -5.29% | inhibition (Thailand/16681/1984, Concentration 99.01 uM, Number of replicates 2.0, Standard deviation 7.779121042682183 %): 2.01% | inhibition (Thailand/16681/1984, Concentration 198.0 uM, Number of replicates 2.0, Standard deviation 1.1444678313445817 %): -3.21%

Cc1cc(CO)c2cccc(C[C@H](NC(=O)[C@@H](N)c3ccsc3)C(=O)O)c2n1
inhibition (Thailand/16681/1984, Concentration 49.95 uM, Number of replicates 2.0, Standard deviation 1.7977802295531586 %): 8.31% | inhibition (Thailand/16681/1984, Concentration 99.9 uM, Number of replicates 2.0, Standard deviation 1.1856845832025373 %): 20.1%

Cc1cc(CO)c2cccc(Cc3ccccc3NC(=O)c3ccno3)c2n1
inhibition (Thailand/16681/1984, Concentration 49.95 uM, Number of replicates 2.0, Standard deviation 3.752588616330447 %): 3.29% | inhibition (Thailand/16681/1984, Concentration 99.9 uM, Number of replicates 2.0, Standard deviation 1.45880155634974 %): 6.29%

Cc1cccc(C)c1OC[C@H](C)NC(=O)C1CCN(c2ccc(C=O)cc2)CC1
inhibition [1]: 6.86%

CNC(=O)c1cc(Cl)ccc1N(C)S(=O)(=O)c1ccc(Oc2ccccc2Cl)cc1
inhibition (Thailand/16681/1984, Concentration 49.5 uM, Number of replicates 2.0, Standard deviation 1.1912141654334696 %): -2.39% | inhibition (Thailand/16681/1984, Concentration 99.01 uM, Number of replicates 2.0, Standard deviation 1.3706697565683075 %): -0.121% | inhibition (Thailand/16681/1984, Concentration 198.0 uM, Number of replicates 2.0, Standard deviation 0.031456216092408736 %): 3.32%

CN(c1ccc(Cl)cc1C(N)=O)S(=O)(=O)c1ccc(Oc2ccccc2Cl)cc1
inhibition (Thailand/16681/1984, Concentration 49.5 uM, Number of replicates 2.0, Standard deviation 0.11551161483271621 %): 1.15% | inhibition (Thailand/16681/1984, Concentration 99.01 uM, Number of replicates 2.0, Standard deviation 0.4161514072882 %): 3.78% | inhibition (Thailand/16681/1984, Concentration 198.0 uM, Number of replicates 2.0, Standard deviation 1.5666270190069185 %): 5.59%

CN(CCS(N)(=O)=O)C(=O)c1cc(Cl)ccc1NS(=O)(=O)c1ccc(Oc2ccccc2Cl)cc1
inhibition (Thailand/16681/1984, Concentration 49.5 uM, Number of replicates 2.0, Standard deviation 3.051075775612508 %): 8.12% | inhibition (Thailand/16681/1984, Concentration 99.01 uM, Number of replicates 2.0, Standard deviation 2.2523140974306535 %): 55.8% | inhibition (Thailand/16681/1984, Concentration 198.0 uM, Number of replicates 2.0, Standard deviation 0.05978513602530914 %): 97.7%

CCCN(C)C(=O)c1cc(Cl)ccc1NS(=O)(=O)c1ccc(Oc2ccccc2Cl)cc1
inhibition (Thailand/16681/1984, Concentration 49.5 uM, Number of replicates 2.0, Standard deviation 0.9470295707961462 %): 75.9% | inhibition (Thailand/16681/1984, Concentration 99.01 uM, Number of replicates 2.0, Standard deviation 0.4835625940830703 %): 88.8% | inhibition (Thailand/16681/1984, Concentration 198.0 uM, Number of replicates 2.0, Standard deviation 0.2692812727579233 %): 93.4%

COCCCN(Cc1ccccc1)C(=O)C1CCN(c2ccc(C=O)cc2)CC1
inhibition [1]: 16.7%

O=Cc1ccc(N2CCC(C(=O)Nc3cccc(OC(F)(F)F)c3)CC2)cc1
inhibition [1]: 12.8%

O=Cc1ccc(N2CCC(C(=O)N3CCN(c4ncc(C(F)(F)F)cc4Cl)CC3)CC2)cc1
inhibition [1]: -1.15%

CSCC(=O)Nc1ccc(Cl)c2cccnc12
inhibition (Thailand/16681/1984, Concentration 49.95 uM, Number of replicates 2.0, Standard deviation 4.284996583998793 %): -8.76% | inhibition (Thailand/16681/1984, Concentration 99.9 uM, Number of replicates 2.0, Standard deviation 5.022059659232943 %): -8.17%

Cc1c(C(=O)NCc2ccc(Cl)cc2OCCO)ccc(O)c1NC(=O)c1ccncc1F
inhibition (Thailand/16681/1984, Concentration 49.5 uM, Number of replicates 2.0, Standard deviation 1.9465984757153059 %): -3.14% | inhibition (Thailand/16681/1984, Concentration 99.01 uM, Number of replicates 2.0, Standard deviation 1.7394020396248402 %): -2.65% | inhibition (Thailand/16681/1984, Concentration 198.0 uM, Number of replicates 2.0, Standard deviation 1.2400320592735166 %): 0.351%

O=Cc1ccc(N2CCC(C(=O)Nc3cccc(Br)n3)CC2)cc1
inhibition [1]: 92.6%

Cc1c(Br)cccc1NC(=O)C1CCN(c2ccc(C=O)cc2)CC1
inhibition [1]: 13%

O=Cc1ccc(N2CCC(C(=O)Nc3ncc(Br)cc3O)CC2)cc1
inhibition [1]: 52.8%

O=Cc1ccc(N2CCC(C(=O)Nc3ccc(Br)cc3O)CC2)cc1
inhibition [1]: 31.4%

Cc1nc(NC(=O)C2CCN(c3ccc(C=O)cc3)CC2)ccc1Br
inhibition [1]: 12.1%

Cc1ccc2cccc(NC(=O)C3CCN(c4ccc(C=O)cc4)CC3)c2n1
inhibition [1]: 50.9%

O=Cc1ccc(N2CCC(C(=O)Nc3cccc(C(F)(F)F)n3)CC2)cc1
inhibition [1]: 13.5%

O=Cc1ccc(N2CCC(C(=O)Nc3cccc4ccc(O)cc34)CC2)cc1
inhibition [1]: 35.2%

O=Cc1ccc(N2CCC(C(=O)Nc3ncc(F)cc3Br)CC2)cc1
inhibition [1]: 10.9%

COC(=O)c1cccc(C(=O)Nc2ccncc2C)c1
inhibition (Thailand/16681/1984, Concentration 49.5 uM, Number of replicates 2.0, Standard deviation 0.22567664905073445 %): -4.08% | inhibition (Thailand/16681/1984, Concentration 99.01 uM, Number of replicates 2.0, Standard deviation 0.2045809712592737 %): -3.74% | inhibition (Thailand/16681/1984, Concentration 198.0 uM, Number of replicates 2.0, Standard deviation 1.3054913833669988 %): -2.98%

C[C@@H](c1ccccc1)N(CC1CC1)C(=O)C1CCN(c2ccc(C=O)cc2)CC1
inhibition [1]: 13.8%

O=C(c1csc([C@H]2CCCNC2)n1)N1CC[C@H](c2cccnc2)C1
inhibition (Thailand/16681/1984, Concentration 49.5 uM, Number of replicates 2.0, Standard deviation 1.7251582592894925 %): -0.499% | inhibition (Thailand/16681/1984, Concentration 99.01 uM, Number of replicates 2.0, Standard deviation 2.248532513594862 %): 1.01% | inhibition (Thailand/16681/1984, Concentration 198.0 uM, Number of replicates 2.0, Standard deviation 1.6393165928155962 %): 2.41%
